Results reported in PubChem BioAssay (EPA / NIEHS).
Activity calls are given as the source filed them. How the source made its calls: active means hit-call score of the fitted dose curve at least 0.9, where 1 is the maximum; inactive means score below 0.9.

Columns and labels:
[1] = read-out: Vascular cell adhesion molecule 1 (VCAM1), VCAM1 (gene 7412); assay: BSK_CASM3C_VCAM1: BioMAP Diversity Plus: CASM3C Assay for Vascular cell adhesion molecule 1 (VCAM1) Biomarker Activity (AID 2283055); details: primary human coronary artery smooth muscle cells; actives raise or lower the signal;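 further: VCAM-1 protein level quantified by ELISA on the cells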
[2] = read-out: Collagen III, COL3A1 (gene 1281); assay: BSK_hDFCGF_CollagenIII: BioMAP Diversity Plus: hDFCGF Assay for Collagen III Biomarker Activity (AID 2283056); details: primary human foreskin fibroblasts; actives raise or lower the signal
How it was run: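 Human foreskin primary fibroblasts were exposed to test chemicals for 24 h, after which collagen III was quantified by ELISA. Activity was fitted bidirectionally against DMSO as negative control and baseline.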

[3] = read-out: Epidermal growth factor receptor (EGFR), EGFR (gene 1956); assay: BSK_hDFCGF_EGFR: BioMAP Diversity Plus: hDFCGF Assay for Epidermal growth factor receptor (EGFR) Biomarker Activity (AID 2283057); details: primary human foreskin fibroblasts; actives raise or lower the signal
How it was run: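 Cell-based multiplexed assay in primary human foreskin fibroblasts. EGFR is read by ELISA 24 h after treatment and compared with DMSO controls.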

[4] = read-out: Interleukin-8 (IL8), CXCL8 (gene 3576); assay: BSK_hDFCGF_IL8: BioMAP Diversity Plus: hDFCGF Assay for Interleukin-8 (IL8) Biomarker Activity (AID 2283058); details: primary human foreskin fibroblasts; actives raise or lower the signal
How it was run: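 hDFCGF human dermal fibroblasts; 24 h chemical exposure; IL-8 by ELISA; bidirectional curve fit vs DMSO baseline; gain or loss of signal scored.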

[5] = BSK_hDFCGF_Proliferation: Cell Proliferation Assessment in the BioMAP Diversity Plus: hDFCGF Assay (AID 2283059); details: primary human foreskin fibroblasts;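 further: curves fitted for both rise and fall of signal versus DMSO baseline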
How it was run: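 This proliferation readout used SRB total-protein staining of human foreskin fibroblasts […], normalized to DMSO with bidirectional curve fitting.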

[6] = read-out: Macrophage colony-stimulating factor (MCSF), CSF1 (gene 1435); assay: BSK_hDFCGF_MCSF: BioMAP Diversity Plus: hDFCGF Assay for Macrophage colony-stimulating factor (MCSF) Biomarker Activity (AID 2283060); details: primary human foreskin fibroblasts; actives raise or lower the signal
How it was run: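 Human foreskin primary fibroblasts were treated with test chemical for 24 h, and M-CSF was then measured by ELISA. Data were fitted bidirectionally against DMSO as the negative control and activity baseline.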

[7] = BSK_hDFCGF_SRB: Viability Assessment in the BioMAP Diversity Plus: hDFCGF Assay (AID 2283061); details: primary human foreskin fibroblasts;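 further: cells exposed to compound for 24 h before the read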
How it was run: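 Human foreskin primary fibroblasts were treated with compound and assessed 24 h after dosing. Total protein was measured by sulforhodamine B staining (0.1% SRB after 10% TCA fixation, 560 nm read) as a cytotoxicity marker, with bidirectional fitting against DMSO baseline.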

[8] = read-out: TIMP metallopeptidase inhibitor 1 (TIMP1), TIMP1 (gene 7076); assay: BSK_hDFCGF_TIMP1: BioMAP Diversity Plus: hDFCGF Assay for TIMP metallopeptidase inhibitor 1 (TIMP1) Biomarker Activity (AID 2283062); details: primary human foreskin fibroblasts; actives raise or lower the signal
How it was run: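 Primary human foreskin fibroblasts in the hDFCGF system were dosed with compound for 24 h, then TIMP-1 was measured by ELISA. Activity was fitted bidirectionally relative to DMSO control; parallel SRB staining assessed cytotoxicity.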

[9] = read-out: Monokine induced gamma interferon (MIG), CXCL9 (gene 4283); assay: BSK_hDFCGF_MIG: BioMAP Diversity Plus: hDFCGF Assay for Monokine induced gamma interferon (MIG) Biomarker Activity (AID 2283063); details: primary human foreskin fibroblasts; actives raise or lower the signal
How it was run: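 ELISA read-out of MIG from primary human dermal fibroblasts 24 h post-dosing. Gain or loss of signal fitted bidirectionally, DMSO as baseline.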

[10] = read-out: Matrix Metallopeptidase 1 (MMP1), MMP1 (gene 4312); assay: BSK_hDFCGF_MMP1: BioMAP Diversity Plus: hDFCGF Assay for Matrix Metallopeptidase 1 (MMP1) Biomarker Activity (AID 2283064); details: primary human foreskin fibroblasts; actives raise or lower the signal
How it was run: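 MMP1 levels quantified by ELISA 24 h after dosing human dermal fibroblast cultures, with parallel SRB total-protein staining for overt cytotoxicity. Data fitted in both directions against DMSO baseline.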

[11] = read-out: Vascular cell adhesion molecule 1 (VCAM1), VCAM1 (gene 7412); assay: BSK_hDFCGF_VCAM1: BioMAP Diversity Plus: hDFCGF Assay for Vascular cell adhesion molecule 1 (VCAM1) Biomarker Activity (AID 2283065); details: primary human foreskin fibroblasts; actives raise or lower the signal;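 on AC50: VCAM-1 protein level quantified by ELISA after 24 h chemical exposure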
How it was run: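 Primary human foreskin fibroblasts (hDFCGF system) were dosed with chemical and VCAM-1 was measured by ELISA 24 h later. Bidirectional curve fitting used DMSO as negative control and activity baseline.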

[12] = read-out: Plasminogen activator inhibitor-1 (PAI1), SERPINE1 (gene 5054); assay: BSK_hDFCGF_PAI1: BioMAP Diversity Plus: hDFCGF Assay for Plasminogen activator inhibitor-1 (PAI1) Biomarker Activity (AID 2283066); details: primary human foreskin fibroblasts; actives raise or lower the signal
How it was run: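 Human skin fibroblast cultures receive chemical for 24 h before PAI-1 is measured by ELISA; signal changes are fitted bidirectionally against DMSO-treated wells.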

[13] = read-out: Intercellular Adhesion Molecule 1 (ICAM1), ICAM1 (gene 3383); assay: BSK_KF3CT_ICAM1: BioMAP Diversity Plus: KF3CT Assay for Intercellular Adhesion Molecule 1 (ICAM1) Biomarker Activity (AID 2283067); details: primary human keratinocytes with fibroblasts; actives raise or lower the signal
How it was run: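 Human keratinocyte plus foreskin fibroblast primary co-culture was exposed to chemical for 24 h. ICAM-1 was then quantified by ELISA, and the data were fit bidirectionally against DMSO as the negative control and baseline.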

[14] = read-out: Interferon-gamma inducible Protein 10 (IP10), CXCL10 (gene 3627); assay: BSK_KF3CT_IP10: BioMAP Diversity Plus: KF3CT Assay for Interferon-gamma inducible Protein 10 (IP10) Biomarker Activity (AID 2283068); details: primary human keratinocytes with fibroblasts; actives raise or lower the signal
How it was run: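 Signal is secreted/surface IP-10 by ELISA in a human primary skin co-culture of keratinocytes and foreskin fibroblasts, taken 24 h post-dosing; DMSO served as negative control.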

[15] = BSK_KF3CT_SRB: Viability Assessment in the BioMAP Diversity Plus: KF3CT Assay (AID 2283069); details: primary human keratinocytes with fibroblasts
How it was run: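 Cytotoxicity was gauged by SRB staining (0.1% SRB, 10% TCA fixation, 560 nm) of parallel cultures at 24 h. The cells were primary human skin keratinocytes co-cultured with fibroblasts, and activity was fitted in both directions against DMSO.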

[16] = read-out: Interleukin-1 alpha (IL1a), IL1A (gene 3552); assay: BSK_KF3CT_IL1a: BioMAP Diversity Plus: KF3CT Assay for Interleukin-1 alpha (IL1a) Biomarker Activity (AID 2283070); details: primary human keratinocytes with fibroblasts; actives raise or lower the signal
How it was run: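 IL-1a was detected by ELISA 24 h after chemical treatment of a co-culture of human skin keratinocytes and foreskin fibroblasts. Gain or loss of signal was fitted against the DMSO baseline.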

[17] = read-out: TIMP metallopeptidase inhibitor 2 (TIMP2), TIMP2 (gene 7077); assay: BSK_KF3CT_TIMP2: BioMAP Diversity Plus: KF3CT Assay for TIMP metallopeptidase inhibitor 2 (TIMP2) Biomarker Activity (AID 2283071); details: primary human keratinocytes with fibroblasts; actives raise or lower the signal
How it was run: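 Measurements come from ELISA detection of TIMP-2 at 24 hours in a dosed human keratinocyte and foreskin fibroblast co-culture. DMSO serves as negative control and baseline.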

[18] = read-out: C-C motif chemokine 2 (Homo sapiens) (UniProt P13500); assay: BSK_KF3CT_MCP1: BioMAP Diversity Plus: KF3CT Assay for Monocyte Chemoattractant Protein 1 (MCP1/CCL2) Biomarker Activity (AID 2283073); details: primary human keratinocytes with fibroblasts; actives raise or lower the signal
How it was run: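 Human keratinocyte plus foreskin fibroblast primary co-culture exposed to chemical for 24 h. MCP-1 levels measured by ELISA. Bidirectional curve fitting relative to DMSO negative control as baseline.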

[19] = read-out: Transforming growth factor beta 1 (TGFb1), TGFB1 (gene 7040); assay: BSK_KF3CT_TGFb1: BioMAP Diversity Plus: KF3CT Assay for Transforming growth factor beta 1 (TGFb1) Biomarker Activity (AID 2283072); details: primary human keratinocytes with fibroblasts; actives raise or lower the signal
How it was run: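 TGF-b1 ELISA on a 24 h dosed co-culture of human keratinocytes and foreskin fibroblasts; cytotoxicity tracked in parallel cultures by SRB staining.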

[20] = read-out: Matrix Metallopeptidase 9 (MMP9), MMP9 (gene 4318); assay: BSK_KF3CT_MMP9: BioMAP Diversity Plus: KF3CT Assay for Matrix Metallopeptidase 9 (MMP9) Biomarker Activity (AID 2283074); details: primary human keratinocytes with fibroblasts; actives raise or lower the signal
How it was run: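 MMP-9 quantified by ELISA after 24 h chemical treatment of primary human skin keratinocyte/fibroblast co-cultures; gain or loss fitted against DMSO, with parallel SRB staining (0.1% SRB, 560 nm) for overt cytotoxicity.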

Measured: AC50

Cc1cc(C(C)(C)c2ccc(O)c(C)c2)ccc1O
active: [1] 13.9 µM | [2] 15.6 µM | [5] 13.9 µM | [6] 15.3 µM | [7] 16.1 µM | [17] 12.2 µM
not listed: [19] | [20]
inactive: all other assays above

CCCCN(CCCC)C(=S)[S-].CCCCN(CCCC)C(=S)[S-].[Ni+2]
not listed: [6] | [18] | [20]
inactive: all other assays above

CC(C)O.CC(C)O.OCCN(CCO)CCO.OCCN(CCO)CCO.[Ti]
active: [6] 20 µM | [10] 24.8 µM | [14] 33.7 µM
not listed: [9] | [20]
inactive: all other assays above

COc1ccccc1N
not listed: [9] | [19] | [20]
inactive: all other assays above

Cc1ccccc1OP(=O)(Oc1ccccc1)Oc1ccccc1
active: [2] 2.84 µM | [5] 20 µM | [6] 10.5 µM | [7] 29.2 µM | [8] 14.5 µM | [10] 27.4 µM | [11] 5.06 µM | [16] 20 µM | [17] 14.4 µM
inactive: [1] | [3] | [4] | [12] | [13] | [14] | [15] | [18]

Oc1cccc(-c2ccccc2)c1
active: [1] 31.7 µM | [2] 30 µM | [5] 35.3 µM | [6] 33.7 µM | [7] 30.7 µM | [11] 31.6 µM | [16] 20 µM | [17] 35 µM
not listed: [19] | [20]
inactive: all other assays above

Oc1c(Cl)cc(Cl)cc1Cl
not listed: [9] | [19]
inactive: all other assays above

CCC(C)(C#N)N=NC(C)(C#N)CC (stereo unspecified)
active: [12] 0.016 µM
not listed: [9] | [19]
inactive: all other assays above

O=C(O)COc1cc(Cl)c(Cl)cc1Cl
not listed: [6] | [20]
inactive: all other assays above

Cc1ccc2nc3sc(=O)sc3nc2c1
active: [5] 5 µM | [11] 5 µM | [13] 3.16 µM | [16] 5 µM | [17] 2.5 µM
not listed: [6] | [9] | [20]
inactive: all other assays above
